Hit rate of the full screen: of about 370,000 compounds, about 3,800 (1%) were called active. Rule as the data show it: active = activation above about 7.8%; inactive = the rest. The list comes from a sample in which actives are over-represented; it also holds similar structures and randomly drawn compounds.

From PubChem BioAssay AID652017 (The Scripps Research Institute Molecular Screening Center, 2013) come the findings set out here.

This assay is described as follows: SMARCA2 (BRM) function activators, primary screen, cell-based, luminescence, high throughput (AID 652017).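 Also: 0% = vehicle wells and 100% = reference activator wells.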 Particulars: MG213 cells, MMTV-luciferase reporter, dexamethasone, overnight; at 9.1 µM; active compounds read high. (In general: Reporter assays use an easily measured gene product as a stand-in for the process of interest.)
For `O=C(Nc1cc(=O)[nH]c2ncnn12)c1ccccc1Cl`, the activation was 8.25% (active).
With `CSc1ccc(C=Nn2c(-c3ccc(F)cc3)n[nH]c2=S)cc1`, the activation is -5.15% (inactive).
On to `CSc1ccc(C#N)cc1NC(=O)c1ccc(Cl)cc1`, for which the activation was -0.91% (inactive).
As to `O=C(NC1CCCC1)C(=O)c1c[nH]c2ccccc12`, the activation is 10.3% (active).
Take `O=C(NC1=NCCS1)c1ccc(Cl)s1`: the activation is 3.86% (inactive).
For `CN1CCN(CCCNC(=O)c2ccc(/C=C3\Oc4ccccc4N(Cc4ccc(Cl)cc4)C3=O)cc2)CC1`, the activation is 10.6% (active).
The result for `Cc1cc(NC(=O)[C@H](C)NC(=O)c2ccco2)ccc1Br` reads -1.37% (inactive); that for `O=C(Nc1cccc(Cl)c1)c1cncn1-c1ccc(F)cc1`, -2.14% (inactive).
The result for `Cc1cccc(C(=O)Nc2c(-c3ccc(F)cc3)nc3ncccn23)c1` reads -2.99% (inactive); that for `COCC1CCN(C(=O)C2CCC(=O)N(CC3CCCCC3)C2)CC1` (configuration not stated), -3.22% (inactive).
Consider `O=C(C=CC(=O)Nc1ccc(F)cc1F)Nc1ccc(F)cc1F`, for which the activation was 0.37% (inactive).
As for `COC(=O)[C@]12C[C@H](CC(=O)NCc3ccc(C)o3)C(=O)N(CCC3=CCCCC3)C1=C[C@H](C(C)(C)C)O[C@@H]2C`, the activation is 3.47% (inactive).
Turning to `Cn1c(SCC(=O)c2ccccc2)ncc(C(=O)Nc2ccc(F)cc2)c1=O`, the activation is -2.22% (inactive).
As to `CCCCn1nc(C(=O)Nc2cccc(C(=O)NC3CC3)c2)c2ccccc2c1=O`, the activation was 1.35% (inactive).
On to `COc1cccc(C(=O)Oc2cc(C)[nH]c(=O)c2[N+](=O)[O-])c1`, for which the activation was 0.69% (inactive).
Turning to `COc1cc(NC(=S)N2CCCC(C)C2)cc(OC)c1OC` (configuration not stated), the activation is 3.14% (inactive).
The result for `Cc1cccc(C(=O)Nc2ccc(C(=O)/C=C/c3cccs3)cc2)c1` reads 7.01% (inactive); that for `CC(C)CNc1cccc2c1S(=O)(=O)N(Cc1cn(Cc3ccc(Cl)cc3)nn1)Cc1ccccc1O2`, 0.35% (inactive).
Take `CC(C)CNc1cccc2c1S(=O)(=O)N(Cc1cn(Cc3ccccc3C(F)(F)F)nn1)Cc1ccccc1O2`: the activation is -2.65% (inactive).
The result for `COC(=O)[C@]12C[C@H](CC(=O)N3CCOCC3)C(=O)N(Cc3ccc(Cl)cc3Cl)C1=C[C@H](COCc1ccccc1)O[C@@H]2C` reads -3.76% (inactive); that for `O=C(CCC(=O)c1cccs1)NC1CCCCCC1`, -4.41% (inactive).
As for `CCCCc1ccc(NC(=S)N2CCCC(CO)C2)cc1` (configuration not stated), the activation was 15% (active).
Consider `CCC(C)(C)c1ccc(Oc2ccc(NC(=O)COC(=O)C3=COCCO3)cc2)cc1`, for which the activation is -10.1% (inactive).
`COc1cc(/C=N/NC(=O)Nc2ccccc2)ccc1OCCOc1ccccc1C`: the activation is -2.07% (inactive).
The result for `O=C(O)CSCc1ccc(C(=O)O)o1` reads 0.73% (inactive); that for `O=S1(=O)c2c(cccc2N2CCSCC2)Oc2ccccc2CN1Cc1cn(Cc2ccc(F)cc2)nn1`, -2.23% (inactive).
`CC(C)C[C@H]1CNC(=O)C(=O)N1C[C@@H]1CCCN1C[C@H](Cc1ccccc1)N1C[C@H](CC(C)C)N(CC2CCCCCC2)C(=O)C1=O`: the activation was -3.56% (inactive).
With `O=S(=O)(Cc1ccccc1)c1nc2ccccc2n1Cc1ccccn1` the figure was 7.86% (active); with `CC1CCN(c2ccc(C(=O)O)cc2NS(=O)(=O)c2ccc(Br)s2)CC1`, 0.67% (inactive); with `CC(C)CC(=O)Nc1nnc(S(=O)(=O)N(C)c2ccc(Cl)cc2)s1`, 1.27% (inactive).
Take `CN1[C@H](Cc2ccccc2)COc2cccc(N3CCSCC3)c2S1(=O)=O`: the activation was 0.97% (inactive).
The result for `CCOC(=O)C(C)n1cnc2c(nnn2-c2cccc(OC)c2)c1=O` (configuration not stated) reads 9.14% (active).
For the compound `COc1cc(OC)cc(-c2cc3ccc(F)cc3cn2)c1`, the activation was 7.74% (inactive).
The result for `CCOC(=O)CNc1nc2ccccc2n2c(C)nnc12` reads -1.96% (inactive).
With `O=C1Oc2ccccc2C(=O)/C1=C/c1ccccc1O`, the activation is 1.29% (inactive).
Take `O=C(Nc1nnc(CCc2ccccc2)s1)C1CCCO1` (configuration not stated): the activation is 8.46% (active).
For the compound `Cc1ccc(NC(=O)C(=O)NCc2ccco2)c(C)c1`, the activation was 9.32% (active).
On to `CCC(NC(=O)C1C2C=CC3(CN(Cc4ccccc4)C(=O)C13)O2)c1ccccc1` (configuration not stated), for which the activation was -1.92% (inactive).
With `CCOc1ccc(OCc2cccc(C(=O)N(CC)CC)c2)cc1`, the activation was 6.12% (inactive).
With `Cc1noc(C)c1NC(=O)Nc1cccc2c1O[C@H](CN(C)S(=O)(=O)c1c(C)noc1C)[C@@H](C)CN([C@H](C)CO)C2=O` the figure was 2.13% (inactive).
For the compound `COC(=O)[C@]12C[C@H](CC(=O)NCc3cccc4ccccc34)C(=O)N(CCc3ccc(OC)c(OC)c3)C1=C[C@H](C1CCCC1)O[C@@H]2C`, the activation is -1.03% (inactive).
Take `COc1ccc(/C=C/C(=O)Nc2ccc(C34CC5CC(CC(O)(C5)C3)C4)cc2)cc1OC`: the activation is 9.95% (active).
As to `C=CCN1C(=O)[C@@H](CC(=O)N2CCN(C(=O)OCC)CC2)[C@]2(C(=O)OCC)CCCCC/C=C/12`, the activation is 0.06% (inactive).
The result for `CC(=O)c1cc(-c2ccc3ccccc3c2)c(=O)n2c1CCC2` reads -0.02% (inactive).
As for `Cc1ccsc1-c1nc(CSCC(=O)NCCN2CCCC2)c(C)o1`, the activation is 8.31% (active).
For the compound `Cc1ccc(OCc2nnc(SC/C=C/c3ccccc3)n2Cc2ccco2)cc1`, the activation was -4.07% (inactive).
As for `O=C(CSc1c2c(nc3ccc(Cl)cc13)CCCC2)NCc1ccco1`, the activation was 3.79% (inactive).
In the case of `N#C/C=C1\Sc2ccccc2C(=O)N1CC(=O)N1CCN(S(=O)(=O)c2ccccc2)CC1`, the activation was 6.51% (inactive).
With `C=CCOC/C=C/C#CCN(CC=C)Cc1ccc(OC)cc1OC`, the activation was 7.87% (active).
Turning to `COc1ccc(C(=O)NC2=NCCS2)c(OC)c1`, the activation was 8.02% (active).
As to `CCCn1nc(C(=O)Nc2ccc3nc(C)sc3c2)c2ccccc2c1=O`, the activation is 11.4% (active).
As for `COC(=O)[C@]12C[C@H](CC(=O)NCc3cccs3)C(=O)N(CCc3ccc(OC)c(OC)c3)C1=C[C@H](C(C)C)O[C@@H]2C1CC1`, the activation is -3.39% (inactive).
Regarding `COC(=O)c1ccc(/C=C/c2c(-c3ccc(OC)cc3)sc3ccccc23)cc1`, the activation was 3.05% (inactive).
For the compound `CN(C)C(=O)c1cccc(-c2cnc3c(NC=O)cc(-c4ccc(C(=O)N5CCOCC5)cc4)cn23)c1`, the activation is 3.31% (inactive).
The result for `CC1=CC(=O)C=CC1(C)C(Cl)(Cl)Cl` (configuration not stated) reads -0.07% (inactive); that for `COc1ccc(OCc2cc(C(=O)N3CCCC3)no2)c2ccccc12`, 5.22% (inactive); that for `Cc1cc(O)c(NC(=O)c2ccc(C)c([N+](=O)[O-])c2)cc1C`, 9.28% (active).
As for `COC(=O)C1CN(CC(C)C)CCS(=O)(=O)N1Cc1ccc(C)cc1` (configuration not stated), the activation was -1.21% (inactive).
As to `CC1CC(C)CN(CCC(=O)Nc2ccc3c(c2)CCC3)C1` (configuration not stated), the activation was -0.27% (inactive).
For `COC(=O)[C@]12C[C@H](CC(=O)NCc3ccccc3)C(=O)N(CCC3=CCCCC3)C1=C[C@H](C(C)C)O[C@@H]2C1CC1`, the activation is 0.2% (inactive).
Regarding `CC1(C(=O)NCc2ccccc2)CSCC(=O)N1CCCN1CCOCC1` (configuration not stated), the activation is -6.77% (inactive).
`O=S(=O)(c1ccccc1)N1CCC(c2nc3ccccc3o2)CC1`: the activation was -4.23% (inactive).
